Laboratory results reported in PubChem BioAssay AID2732 (Emory University Molecular Libraries Screening Center, 2010).
Out of some 220,000 compounds screened, about 8,200 (3.7%) were called active.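 The calls were made as follows: active = compounds that reduced the stress-induced luciferase reporter signal by more than about 70% of percent inhibition (limit read from the data); inactive = the rest.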 Only a selection was taken, and actives are over-represented in it overall.

Experiment: blockers of ER-stress CHOP reporter expression – cell-based, unfolded protein response, luciferase reporter, primary screen (AID 2732);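 also: 0% = tunicamycin plus vehicle and 100% = wells without tunicamycin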
Settings: CHO-K1 CHOP-promoter luciferase, tunicamycin-induced, 15-18 h; at 10 µM; active compounds read high

inhibition, inactive:
O=C(O)c1ccccc1OCc1ccccc1Cl -5.39%
COC(=O)NC1(C(F)(F)F)NC(=O)N(C2CCCCC2)C1=O (configuration not stated) 2.29%
CN(C(=O)CSc1nncc2ccccc12)C1CCCCC1 4.17%
CSc1n[nH]c(=S)n1N 0.04%
Cc1cc(=O)oc2c(C(=O)c3ccccc3)c(OCC(N)=O)ccc12 6.93%
O=C(N/N=C/c1ccco1)c1csc2c1CCCC2 -20.7%
COc1ccc(OC)c(/C=N/NC(=O)CSc2nnc(C)n2-c2ccccc2)c1 -5.53%
COc1cc(C)c(Cl)cc1S(=O)(=O)n1ccnc1 14.6%
CCOc1ccc(-c2nc(N)ncc2-c2ccccc2OC)c(O)c1 16.1%
CC(C)(C)n1cnnc1Sc1ccc([N+](=O)[O-])cn1 12.9%
Cn1c(=O)c2c(-c3cccc(Br)c3)c(C#N)c(N)nc2n(C)c1=O 3.49%
O=C(O)c1cccnc1Sc1ncnc2sc3c(c12)CCC3 -7.08%
COc1cc(C(CCN2CCN(c3ccccc3)CC2)c2c(OC)cc(OC)c3ccc(=O)oc23)cc(OC)c1OC (configuration not stated) -15.7%
O=C(CNC(=O)c1cc(=O)[nH]c2ccccc12)Nc1ccc(F)c(F)c1 -18.5%
O=C(c1ccc(Cl)cc1)N1N=C(c2ccccn2)CC1(O)C(F)(F)F (configuration not stated) 6.12%
COc1ccc(-c2nn(-c3ccccc3)cc2/C=C\C(=O)Nc2ccc(C(=O)O)cc2)cc1 40.4%
Cc1cccc(N2CCN(Cc3nc(C4CC4)no3)CC2)n1 -7.46%
O=C(O)CCCCCCCCCC[n+]1ccccc1 -11.5%
Cc1sc2nc(CSCC(=O)Nc3c(Cl)cccc3Cl)[nH]c(=O)c2c1C 0.31%
COc1ccc(NC(=O)C2=C(C)NC(=O)NC2c2ccccc2[N+](=O)[O-])cc1 (configuration not stated) -5.78%
O=S(=O)(c1ccccc1)c1nc(-c2ccccc2F)oc1NCc1cccnc1 4.16%
CC(C)OP(=O)(OC(C)C)C(Nc1ccccc1)c1cccc([N+](=O)[O-])c1 (configuration not stated) -8.06%
O=C(Nc1ccccc1)O/N=C1\CCCCC1c1ccc([N+](=O)[O-])cc1[N+](=O)[O-] (configuration not stated) 22.1%
Cc1ccc(Oc2nc(-c3ccccn3)nc3ccccc23)cc1 -40.5%
CCOc1ccc(N2CC(C(=O)N/N=C/c3sccc3C)CC2=O)cc1 (configuration not stated) 17.4%
CC(C)Cc1ccc(C(C)C(=N)N)cc1 (configuration not stated) 4.47%
CCCNc1c(N)c(=O)c1=O 3.2%
O=C(Nc1ncc2c(n1)CC(c1ccco1)CC2=O)c1ccc(Cl)cc1 (configuration not stated) 33.8%
CCn1c(SCC(=O)N/N=C/c2ccncc2)nc2ccccc21 24.8%
C=CCC1(C#N)C(=S)NC(C)=C(C(=O)OCC)C1c1ccccc1 (configuration not stated) 8.99%
Oc1ccc(/C=N/Nc2nc(-c3ccccc3F)nc3ccccc23)c(O)c1 57.6%
Nc1ccccc1Sc1cc(Cl)nnc1Cl 20%
CC1CC2C3CCC4=CC(=O)C=C[C@]4(C)[C@@]3(F)[C@@H](O)C[C@]2(C)[C@@]1(O)C(=O)CO (some centres not stated) 4.18%
CCC(C)NC(=O)CN(C1CCCCC1)S(C)(=O)=O (configuration not stated) 5.15%
CSCC[C@H](NC(=O)CCCn1nnc2ccccc2c1=O)C(=O)O 4.06%
CCN1C(=O)/C(=C\N2CCN(c3ccccc3)CC2)SC1=S 23.4%
CC12C(=O)N(c3ccccc3)C(=O)C1C(c1ccccc1)N1CCCN12 (configuration not stated) 7.95%
COc1cc(NC(=O)c2ccc(CNc3c(N4CCCC4)c(=O)c3=O)cc2)cc(OC)c1OC -0.87%
O=C1CCC(=O)N(O)CCCCCNC(=O)CCC(=O)N(O)CCCCCNC(=O)CCC(=O)N(O)CCCCCN1 3.7%
C/C(=N\NC(=O)CC(C)C)c1c(C(F)(F)F)[nH]n(-c2nc3ccccc3s2)c1=O -21.3%
COc1ccc(-c2csc(NC3OC(=O)c4ccccc43)n2)cc1 (configuration not stated) -118%
O=C(NC(=O)c1ccccc1N1CCCCC1)Nc1ccc(Br)cc1 -4.77%
O=C(COC(=O)c1ccccn1)Nc1cccc2ccccc12 -19.7%
COc1ccc(C2c3ccc(O)cc3Oc3ncn(CCCO)c(=N)c32)cc1OC (configuration not stated) 11.6%
C=CCNC(=O)c1ccc2c3n(nc2c1)-c1ccc(C)cc1CO3 -2.7%
Cc1cc(C(=O)N2CCC(C(=O)O)CC2)c(C(F)(F)F)o1 1.47%
COC(=O)c1scc(C)c1NC(=O)CSc1ccc(Cl)cc1 16.3%
CN1CCN(c2ncc3c(n2)CC(c2ccccc2F)CC3=O)CC1 (configuration not stated) 15.3%
CCOc1ccc(C2NC(=S)NC3=C2CCc2ccccc23)cc1 (configuration not stated) -10.8%
O=C(Nc1cccn(Cc2ccccc2Cl)c1=O)NC1CCCCC1 26.3%
CN(C)S(=O)(=O)c1ccc(NC(=O)COC(=O)c2n[nH]c3ccccc23)cc1 22.3%
CSc1ccc(S(=O)(=O)NC2CCCCC2)cc1 1.25%
Cc1ccc(NC(=O)Nc2nnc(-c3ccncc3)s2)cc1 40.9%
Cc1ccc(-n2c(SCC(=O)Nc3ncc(Cl)cc3Cl)nc3ccccc32)cc1 49.5%
O=[N+]([O-])c1cccc(C2=NCCS2)c1 5.31%
COc1ccc(Nc2cc(=O)n(-c3ccccc3)c3c2c(=O)n(C)c(=O)n3C)cc1 7.22%
Cc1ccc(-c2cc(C(=O)NN)n[nH]2)o1 2.15%
CCOC(=O)N1CCN(Cc2nc(N)nc(Nc3ccc(C)cc3)n2)CC1 30.1%
CCN(CC)C(=O)Oc1ccc(Br)cc1C(=O)Nc1ccc(F)c(Cl)c1 -9.25%
COc1ccccc1C(c1nnnn1CC1CCCO1)N1CCN(c2ccccc2)CC1 (configuration not stated) -9.42%
COCCCNC(=O)C1CCN(c2ccc(N3CCOCC3)nn2)CC1 -10.8%
COc1ccc(NC(=S)Nc2ccccc2Cl)cn1 1.96%
CCN(CCNC(=O)C1=C(C)C(=O)OC12CCC(C)CC2)c1ccccc1 (configuration not stated) 23.7%
Cc1ccccc1NC(=O)CN1C(=O)N/C(=C\c2cccn2-c2cccc(C(=O)O)c2)C1=O 1.36%
CCCc1nc2oc3c(=O)[nH]cnc3c2c2c1COC(C)(C)C2 -14.7%
O=c1c(-c2ccc3c(c2)OCCO3)c(C(F)(F)F)oc2cc(O)cc(O)c12 13.2%
COC(=O)c1sc(C(F)(F)F)c(-c2ccccc2)c1S(=O)(=O)N(C)C 21.3%
Cc1nn(-c2ncc(C(F)(F)F)cc2Cl)c(=O)n1-c1ccccc1 -12.9%
Nc1ccc2nn(-c3ccc(Cl)cc3)nc2c1 30.4%
O=C(Nc1cccnc1Oc1ncnc2cc(Cl)ccc12)c1ccc(F)cc1 -24.4%
C/C=C(/C)C(=O)Nc1cccc(C2=NOC3(C2)C[C@@H](C(N)=O)N(C(=O)C2(C)CC2)C3)c1 (some centres not stated) -8.38%
C/C(=N\NC(=O)c1cc2c(s1)CCC(C)C2)c1cccnc1 (configuration not stated) 6.64%
CC(C)n1cnc2c(Nc3cccc(Cl)c3)nc(N(CCO)CCCO)nc21 61.8%
CN(C)S(=O)(=O)c1cccc(-c2nn(-c3ccccc3)cc2/C=C2\SC(=S)N(CC(=O)O)C2=O)c1 4.39%
Cc1ccccc1NC(=S)Nc1cccc([N+](=O)[O-])c1 4.63%
COc1ccc(NS(=O)(=O)c2ccc(NC(=O)C(C)(C(F)(F)F)C(F)(F)F)cc2)nn1 -4.95%
CNC(=O)c1ccsc1NC(=O)c1ccc(S(=O)(=O)N2CCc3ccccc32)cc1 37.3%
c1ccc(C2c3[nH]c4ccccc4c3CCN2Cc2cccn2-c2cccnc2)nc1 (configuration not stated) -19.1%
O=C(NNC(=S)Nc1ccc(F)cc1)[C@H]1C[C@@H]1c1ccccc1 5.39%
FC(F)(F)c1cccc(N/N=C/c2ccccc2)c1 69%

inhibition, active:
O=C(CSc1nc2ccc([N+](=O)[O-])cc2[nH]1)c1ccc(Cl)cc1 78.4%
Cc1ccccc1-c1n[nH]c(=S)n1/N=C/c1ccc(-c2ccccc2Br)o1 72.8%
CC(=O)/C(=N\Nc1ccc(Cl)cc1Cl)Sc1cccc2cccnc12 93.6%
CCCCC(=O)Nc1ccc(C(=O)Nc2cc(C(F)(F)F)ccc2Cl)cc1 94.3%
O=C(COc1ccc(Cl)cc1)N1CCN(c2cccc(C(F)(F)F)c2)CC1 86.3%
Cc1cccc(NC(=O)c2nnn(-c3cccc(C(F)(F)F)c3)c2N)c1 70.6%
Cc1ccsc1C(=O)OCC(=O)c1cc(C)n(CC2CCCO2)c1C (configuration not stated) 77.8%
Cc1ccc(OCC(O)CN2CCN(CC(O)COc3ccc(C)cc3Cl)CC2)c(Cl)c1 (configuration not stated) 93.5%
CCCc1ccc(-c2c(C)sc(NC(=O)c3ccnn3C)c2C#N)cc1 76.4%
Cc1ccc(S/C(=N\S(=O)(=O)c2ccc(Cl)cc2)c2ccccc2)cc1 85.7%
CCC(C(=O)OCC(=O)Nc1ccc(C(=O)Nc2ccc(OC)cc2)cc1)c1ccccc1 (configuration not stated) 89.3%
CC(C)(C)c1nc(NCC2CCCO2)c2nnn(Cc3ccccc3)c2n1 (configuration not stated) 71.1%
CO/N=C(/CS(=O)(=O)c1ccc(Br)cc1)c1ccc(OC)cc1 83%
O=C(CN1CCCCCC1)Nc1ccc(Br)cc1Br 84.9%
COc1cc(/C=C(\C#N)c2nc3c(s2)CC(C)CC3)ccc1O (configuration not stated) 93.6%
OC(CNCC1CCCO1)Cn1c2ccc(Br)cc2c2cc(Br)ccc21 (configuration not stated) 108%
O=C(CC(NC(=O)c1ccccc1)c1ccccc1)Nc1ccc(F)c(F)c1 (configuration not stated) 105%
